From PubChem BioAssay (NCI)
Compounds without any hit were thinned out: in the full panel of roughly 83,000, 20% have a hit.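 Cell lines were cultured in 96-well plates, exposed to a single compound concentration, and assessed for percent growth 48 hours later.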 The source made the active and inactive calls. Rule for the calls: active = growth percent below 10; inactive = the rest.

Tests used:
Assay in all cases: NCI-60 one-dose screen, 48 h (100 = growth as untreated, 0 = no growth, -100 = all killed)
Conditions in all cases: 10 µM unless noted
DU-145 prostate = system: DU-145 prostate
K-562 leukemia = system: K-562 leukemia
MALME-3M melanoma = system: MALME-3M melanoma
MDA-MB-231 breast = system: MDA-MB-231 breast
RXF 393 renal = system: RXF 393 renal
SF-268 CNS = system: SF-268 CNS
SF-295 CNS = system: SF-295 CNS
SF-539 CNS = system: SF-539 CNS
UACC-257 melanoma = system: UACC-257 melanoma
M14 melanoma = system: M14 melanoma
HCT-15 colon = system: HCT-15 colon
HT29 colon = system: HT29 colon
SNB-75 CNS = system: SNB-75 CNS
SNB-19 CNS = system: SNB-19 CNS
U251 CNS = system: U251 CNS
PC-3 prostate = system: PC-3 prostate
SK-MEL-5 melanoma = system: SK-MEL-5 melanoma
UACC-62 melanoma = system: UACC-62 melanoma
LOX IMVI melanoma = system: LOX IMVI melanoma
SK-MEL-28 melanoma = system: SK-MEL-28 melanoma

Row | SMILES | growth (DU-145 prostate) | growth (K-562 leukemia) | growth (MALME-3M melanoma) | growth (MDA-MB-231 breast) | growth (RXF 393 renal) | growth (SF-268 CNS) | growth (SF-295 CNS) | growth (SF-539 CNS) | growth (UACC-257 melanoma) | growth (M14 melanoma) | growth (HCT-15 colon) | growth (HT29 colon) | growth (SNB-75 CNS) | growth (SNB-19 CNS) | growth (U251 CNS) | growth (PC-3 prostate) | growth (SK-MEL-5 melanoma) | growth (UACC-62 melanoma) | growth (LOX IMVI melanoma) | growth (SK-MEL-28 melanoma)
1 | O=C(CCCCCCCCC(=O)Nc1cccc(C2=NCCN2)c1)Nc1cccc(C2=NCCN2)c1 | 99.8% (inactive) | 73.1% (inactive) | 69.8% (inactive) | 101% (inactive) | 108% (inactive) | 103% (inactive) | 99.9% (inactive) | 108% (inactive) | 95.6% (inactive) | 97.1% (inactive) | 102% (inactive) | 82.3% (inactive) | 110% (inactive) | 102% (inactive) | 91.7% (inactive) | 84.9% (inactive) | 98.2% (inactive) | 105% (inactive) | 98.7% (inactive) | 92.8% (inactive)
2 | NC(=N\N=C\c1ccccc1O)/C(N)=N/N=C/c1ccccc1O | 80.1% (inactive) | 71.1% (inactive) | 79% (inactive) | 83.6% (inactive) | 106% (inactive) | 78.8% (inactive) | 77.7% (inactive) | 81.3% (inactive) | 84.3% (inactive) | 79% (inactive) | 66% (inactive) | 73.8% (inactive) | 84.4% (inactive) | 84.4% (inactive) | 82.7% (inactive) | 56.1% (inactive) | 84.6% (inactive) | 68.9% (inactive) | 48.6% (inactive) | 90.5% (inactive)
3 | O=c1[nH]nc(-c2ccc(Br)cc2)c2sc(NC(=S)Nc3ccc(Cl)cc3)nc12 | 110% (inactive) | 98.6% (inactive) | 94.2% (inactive) | 92.4% (inactive) | 111% (inactive) | 100% (inactive) | 96.8% (inactive) | 103% (inactive) | 113% (inactive) | 95.3% (inactive) | 103% (inactive) | 94.1% (inactive) | 95.7% (inactive) | 103% (inactive) | 108% (inactive) | 96.6% (inactive) | 99% (inactive) | 89.5% (inactive) | 84.7% (inactive) | 109% (inactive)
4 | O=C(/C(=C\c1c(-c2ccccc2)[nH]c2ccccc12)S(=O)(=O)c1ccccc1)c1ccccc1 | 68.5% (inactive) | 8% (active) | 83.3% (inactive) | 49.8% (inactive) | 46.7% (inactive) | 62.1% (inactive) | -6.63% (active) | 75.4% (inactive) | 32.3% (inactive) | 49.7% (inactive) | 57.4% (inactive) | 65.9% (inactive) | 45.4% (inactive) | 73.8% (inactive) | 58.6% (inactive) | 16.6% (inactive) | 47.7% (inactive) | 39.8% (inactive) | 58.9% (inactive) | 76.2% (inactive)
5 | O=C1c2ccccc2C(=O)c2c1oc1c2c(=O)[nH]c2ccc(Cl)cc21 | -45.4% (active) | 12.9% (inactive) | -51.7% (active) | -42.2% (active) | -46.3% (active) | -31.7% (active) | -1.34% (active) | -28% (active) | 18.8% (inactive) | 10.4% (inactive) | -31.1% (active) | 66.4% (inactive) | -9.01% (active) | 7.11% (active) | -77.5% (active) | -33.3% (active) | 12.3% (inactive) | 75.1% (inactive) | 11.1% (inactive) | -11.8% (active)
6 | CN(C)CSc1nc2ccccc2s1 | 105% (inactive) | 119% (inactive) | 86.7% (inactive) | 91.7% (inactive) | 106% (inactive) | 101% (inactive) | 92.8% (inactive) | 94.2% (inactive) | 113% (inactive) | 88.8% (inactive) | 97.9% (inactive) | 95% (inactive) | 75.2% (inactive) | 110% (inactive) | 103% (inactive) | 74.8% (inactive) | 96.9% (inactive) | 95.9% (inactive) | 90% (inactive) | 108% (inactive)
7 | NC(=O)c1ccc2nc3c(n2c1)C(=O)C(=O)c1ccccc1-3 | -96.3% (active) | -28.2% (active) | -97.3% (active) | -17.3% (active) | -96.5% (active) | -70.2% (active) | -98.7% (active) | -98.5% (active) | -98.3% (active) | -88% (active) | -63.4% (active) | -7.62% (active) | -95% (active) | -97.5% (active) | -98.6% (active) | -48.3% (active) | -100% (active) | -94.1% (active) | -78.4% (active) | -82.2% (active)
8 | C=C1C(=O)O[C@H]2[C@H]1CC/C(COC(=O)c1cn(C)c3ccccc13)=C\CC[C@@]1(C)O[C@@H]21 | -72.4% (active) | 0.396% (active) | -60.3% (active) | -49% (active) | -87.8% (active) | -8.89% (active) | 63.8% (inactive) | -58% (active) | -56% (active) | -36.8% (active) | -44.9% (active) | -77.2% (active) | 59% (inactive) | 25.6% (inactive) | 11.7% (inactive) | -55.1% (active) | 4.24% (active) | -51.1% (active) | -86.5% (active) | -22% (active)
9 | CCOC(=O)c1c(C)nc2c(c1N)/C(=C/c1ccccn1)C(=O)N2Cc1ccccc1 | 12.6% (inactive) | -16% (active) | 31.4% (inactive) | 14.1% (inactive) | -76.4% (active) | 16.7% (inactive) | 65.6% (inactive) | 11.1% (inactive) | 35.1% (inactive) | 0.865% (active) | -58.9% (active) | -18.6% (active) | 68.6% (inactive) | 0.719% (active) | -87.4% (active) | 2.04% (active) | 41.2% (inactive) | 4.68% (active) | -88.4% (active) | -2.42% (active)
10 | COc1ccc2c(c1)C1(C(=O)N2)C(C#N)=C(c2ccccc2)Nc2c1c(-c1ccccc1)nn2-c1ccccc1 (stereo not given) | 49.8% (inactive) | 70.4% (inactive) | 63.8% (inactive) | 45.1% (inactive) | 64.2% (inactive) | 52.1% (inactive) | 69.7% (inactive) | -3.82% (active) | 87.9% (inactive) | 72.2% (inactive) | 85% (inactive) | 43% (inactive) | 33.8% (inactive) | 59.7% (inactive) | 9.08% (active) | 7.28% (active) | 58.6% (inactive) | 85.1% (inactive) | 52.7% (inactive) | 42.9% (inactive)
11 | CCOC(=O)C1CCN(S(=O)(=O)/N=C2/NC(=O)NC2=C(Cl)Cl)CC1 | 25.7% (inactive) | -15.7% (active) | -60% (active) | 9.62% (active) | 83.8% (inactive) | 11.2% (inactive) | 17.4% (inactive) | -4.27% (active) | 19.9% (inactive) | -22.4% (active) | -72.6% (active) | -61.6% (active) | 55.5% (inactive) | 16.8% (inactive) | -86.7% (active) | 17.7% (inactive) | 14.1% (inactive) | -30.6% (active) | -65% (active) | -8.67% (active)
12 | C(=C\c1cn(-c2ccccc2)nc1-c1ccccc1)/c1nnc(-c2c[nH]c3ccccc23)o1 | 27% (inactive) | 61.5% (inactive) | 7.81% (active) | 9.62% (active) | 53.5% (inactive) | 40.9% (inactive) | 29.8% (inactive) | 59.2% (inactive) | 107% (inactive) | 45.5% (inactive) | 69% (inactive) | 39.7% (inactive) | 17.6% (inactive) | 60.5% (inactive) | 20.9% (inactive) | 26% (inactive) | 59.4% (inactive) | 95.4% (inactive) | 47.6% (inactive) | 53.2% (inactive)
13 | CC(=O)[C@@H]1CC[C@]2(C(=O)O)CC[C@]3(C)[C@H](CC[C@@H]4[C@@]5(C)Cc6c([nH]c7ccccc67)C(C)(C)[C@@H]5CC[C@]43C)[C@@H]12 | 59.4% (inactive) | 37.8% (inactive) | 96.1% (inactive) | 83% (inactive) | 73.2% (inactive) | 63.4% (inactive) | 36% (inactive) | 74.3% (inactive) | 84.2% (inactive) | 78.7% (inactive) | 44.3% (inactive) | 68.6% (inactive) | 94.7% (inactive) | 70.2% (inactive) | 45% (inactive) | 40.7% (inactive) | 71.8% (inactive) | 67.9% (inactive) | 50.1% (inactive) | 78.5% (inactive)
14 | Nc1c(C(=O)Nc2ccccc2)sc2nc3c(cc12)CN(C(=O)OCc1ccccc1)CC3 | 59.4% (inactive) | 21.5% (inactive) | 52.3% (inactive) | 68.4% (inactive) | 68.2% (inactive) | 62.2% (inactive) | 40.7% (inactive) | 44.9% (inactive) | 59.6% (inactive) | 26.5% (inactive) | 37.3% (inactive) | 15.7% (inactive) | 49.6% (inactive) | 56.1% (inactive) | 37.8% (inactive) | 46% (inactive) | 36% (inactive) | 43% (inactive) | 40.8% (inactive) | 62.3% (inactive)
15 | C=C(C)[C@@H]1CCC=C2CC[C@]3(C)[C@H](CC[C@@H]4[C@@]5(C)CCCNC(C)(C)[C@@H]5CC[C@]43C)[C@H]21 | 18.6% (inactive) | -0.754% (active) | 38% (inactive) | -6.11% (active) | 47.6% (inactive) | 93.1% (inactive) | 72.5% (inactive) | 84.8% (inactive) | 83% (inactive) | 34.6% (inactive) | -17.7% (active) | 3.02% (active) | 100% (inactive) | 15.3% (inactive) | -73% (active) | 38.2% (inactive) | 81.9% (inactive) | 87.7% (inactive) | -43.4% (active) | 96.7% (inactive)
